Data: PubChem BioAssay AID1159580 (chemical genetic matrix, 2015)
“And” between values parts separate entries of the source, which are not always exact repeats. Equal entries are not always repeated. Among all 5,500 compounds or so, about 2,000 (36%) were called active. Another 18% or so got no clear call; they are omitted. Rule as the data show it: active = normalized growth mostly below about 0.91 (no sharp cut-off); inconclusive = no clear call, values can overlap the other calls; inactive = mostly above about 0.92. The list shows a part of the results.

Assay: chemical genetic growth profiling, strain panel (AID 1159580);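 also: tested at 20 µM; growth read once vehicle control cultures reached saturation at 30 °C; 1 = growth at the plate median or of vehicle wells; lower values mean less growth of the strain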
Conditions: S. cerevisiae deletion strains, growth OD
[1] = locus YHR030C, strain SLT2, stronger effect = lower value
[2] = locus YHR079C, strain IRE1, stronger effect = lower value
[3] = locus YJL095W, strain BCK1, stronger effect = lower value
[4] = locus YJR066W, strain TOR1, stronger effect = lower value
[5] = locus YLR113W, strain HOG1, stronger effect = lower value
[6] = locus YNL183C, strain NPR1, stronger effect = lower value
[7] = locus YOR231W, strain MKK1, stronger effect = lower value
[8] = locus YPL256C, strain CLN2, stronger effect = lower value

Measured: normalized growth

COc1c(CC(=O)c2cc3c(cc2O)OC(C)(C)C(O)C3)ccc2c1C=CC(C)(C)O2 (stereo not drawn)
active: locus YBR021W, strain FUR4, stronger effect = lower value 0.653 | locus YOR184W, strain ser1, stronger effect = lower value 0.851
inactive: locus YBR229C, strain ROT2, stronger effect = lower value 0.998 | locus YCL029C, strain bik1, stronger effect = lower value 0.975 | locus YDL035C, strain GPR1, stronger effect = lower value 1.01 | locus YDL074C, strain BRE1, stronger effect = lower value 0.926 | locus YDL101C, strain DUN1, stronger effect = lower value 1.01 | locus YDL185W, strain tfp1, stronger effect = lower value 1 | locus YDL192W, strain arf1, stronger effect = lower value 0.96 | locus YDR101C, strain arx1, stronger effect = lower value 0.974 | locus YDR162C, strain NBP2, stronger effect = lower value 1.01 | locus YDR318W, strain mcm21, stronger effect = lower value 0.984 | locus YDR388W, stronger effect = lower value 0.994 | locus YDR502C, strain sam2, stronger effect = lower value 1.01 | locus YEL061C, strain CIN8, stronger effect = lower value 1.01 | locus YER110C, stronger effect = lower value 1.01 | locus YER155C, strain BEM2, stronger effect = lower value 0.989 | locus YER167W, strain BCK2, stronger effect = lower value 1 | locus YGL078C, strain dbp3, stronger effect = lower value 1.01 | locus YGL086W, strain mad1, stronger effect = lower value 0.979 | locus YGL248W, strain PDE1, stronger effect = lower value 1.02 | locus YGR078C, strain PAC10, stronger effect = lower value 1.03 | locus YGR135W, strain pre9, stronger effect = lower value 1.05 | locus YGR252W, strain gcn5, stronger effect = lower value 0.937 | [1] 0.955 | locus YHR079C, strain IRE1 (second series), stronger effect = lower value 1 | [2] 0.958 | locus YHR094C, strain hxt1, stronger effect = lower value 1.01 | locus YHR129C, strain ARP1, stronger effect = lower value 0.997 | locus YHR200W, strain rpn10, stronger effect = lower value 1 | locus YIL066C, strain RNR3, stronger effect = lower value 0.997 | locus YIL073C, strain SPO22, stronger effect = lower value 1.05 | locus YIL125W, strain kgd1, stronger effect = lower value 0.982 | locus YIR030C, strain dcg1, stronger effect = lower value 0.987 | [3] 0.981 and 0.988 | locus YJL134W, strain LCB3, stronger effect = lower value 0.996 | locus YJL168C, strain set2, stronger effect = lower value 1.02 | locus YJL187C, strain SWE1 (second series), stronger effect = lower value 1.02 | [4] 0.935 | locus YKL009W, strain mrt4, stronger effect = lower value 0.992 | locus YKL068W, stronger effect = lower value 1 | locus YKL085W, strain MDH1 (second series), stronger effect = lower value 0.998 | locus YKL085W, strain MDH1, stronger effect = lower value 0.998 | locus YKR001C, strain vps1, stronger effect = lower value 0.961 | locus YLR039C, strain RIC1, stronger effect = lower value 1.08 | locus YLR058C, strain SHM2, stronger effect = lower value 0.999 | locus YLR102C, strain apc9, stronger effect = lower value 0.992 | [5] 0.961 | locus YLR262C, strain YPT6, stronger effect = lower value 1.02 | locus YLR268W, strain sec22, stronger effect = lower value 0.977 | locus YLR371W, strain rom2, stronger effect = lower value 0.998 | locus YLR418C, strain cdc73, stronger effect = lower value 0.938 | locus YML016C, strain PPZ1, stronger effect = lower value 0.999 | locus YML032C, strain rad52, stronger effect = lower value 0.982 | locus YML124C, strain tub3, stronger effect = lower value 0.984 | locus YMR078C, strain ctf18, stronger effect = lower value 1 | locus YMR223W, strain ubp8, stronger effect = lower value 1.01 | locus YMR263W, strain SAP30, stronger effect = lower value 0.996 | locus YMR307W, strain GAS1, stronger effect = lower value 0.807 | locus YNL067W, strain RPL9B, stronger effect = lower value 1.01 | locus YNL128W, strain TEP1, stronger effect = lower value 1.01 | locus YNL153C, strain GIM3, stronger effect = lower value 1.06 | [6] 0.937 | locus YNL233W, strain BNI4, stronger effect = lower value 0.997 | locus YNL250W, strain rad50, stronger effect = lower value 1.06 | locus YNL271C, strain bni1, stronger effect = lower value 0.996 | locus YNL298W, strain CLA4, stronger effect = lower value 0.991 | locus YNL307C, strain MCK1, stronger effect = lower value 0.988 | locus YNR052C, strain pop2, stronger effect = lower value 0.993 | locus YOL012C, strain htz1 1.64 | locus YOL147C, strain pex11, stronger effect = lower value 0.988 | locus YOR061W, strain CKA2, stronger effect = lower value 0.996 | locus YOR069W, strain VPS5, stronger effect = lower value 1 | locus YOR136W, strain idh2, stronger effect = lower value 0.996 | locus YOR144C, strain elg1, stronger effect = lower value 0.995 | [7] 0.951 | locus YOR316C, strain cot1, stronger effect = lower value 0.998 | locus YPL055C, strain LGE1, stronger effect = lower value 0.942 | [8] 0.962 | locus YPR119W, strain clb2, stronger effect = lower value 0.999 | locus YPR141C, strain kar3, stronger effect = lower value 1 | locus YPR163C, strain tif3, stronger effect = lower value 0.988 | locus YPR167C, strain met16, stronger effect = lower value 1 | strain wtn01, stronger effect = lower value 0.972

COc1c(-c2coc3cc4c(cc3c2=O)CC(O)C(C)(C)O4)ccc2c1C=CC(C)(C)O2 (stereo not drawn)
active: locus YOR270C, strain vph1, stronger effect = lower value 0.608
inactive: locus YAL021C, strain ccr4, stronger effect = lower value 0.992 | locus YAL026C, strain drs2, stronger effect = lower value 0.978 | locus YAL030W, strain snc1, stronger effect = lower value 0.996 | locus YBL061C, strain skt5, stronger effect = lower value 0.983 | locus YBR009C, strain hhf1, stronger effect = lower value 0.97 | locus YBR023C, strain chs3, stronger effect = lower value 0.983 | locus YBR171W, strain sec66, stronger effect = lower value 0.973 | locus YBR231C, strain swc5, stronger effect = lower value 0.989 | locus YBR279W, strain paf1, stronger effect = lower value 0.989 | locus YCL011C, strain gbp2, stronger effect = lower value 0.992 | locus YCL016C, strain dcc1, stronger effect = lower value 0.986 | locus YCL069W, strain vba3, stronger effect = lower value 0.97 | locus YCR088W, strain abp1, stronger effect = lower value 0.979 | locus YDL005C, strain med2, stronger effect = lower value 0.972 | locus YDL040C, strain nat1, stronger effect = lower value 0.987 | locus YDR001C, strain nth1, stronger effect = lower value 0.979 | locus YDR069C, strain doa4, stronger effect = lower value 1 | locus YDR137W, strain rgp1, stronger effect = lower value 0.902 | locus YDR159W, strain sac3, stronger effect = lower value 0.973 | locus YDR195W, strain ref2 1.05 | locus YDR297W, strain sur2, stronger effect = lower value 0.978 | locus YDR334W, strain swr1, stronger effect = lower value 0.958 | locus YDR335W, strain msn5, stronger effect = lower value 0.974 | locus YDR392W, strain spt3, stronger effect = lower value 0.829 | locus YEL003W, strain gim4, stronger effect = lower value 0.99 | locus YEL037C, strain rad23, stronger effect = lower value 0.973 | locus YEL061C, strain CIN8 (second series), stronger effect = lower value 0.98 | locus YER015W, strain faa2, stronger effect = lower value 0.991 | locus YER016W, strain bim1, stronger effect = lower value 0.992 | locus YER111C, strain swi4, stronger effect = lower value 0.973 | locus YER155C, strain BEM2 (second series), stronger effect = lower value 0.967 | locus YFR010W, strain ubp6, stronger effect = lower value 0.989 | locus YGL167C, strain pmr1, stronger effect = lower value 0.969 | locus YGL173C, strain kem1, stronger effect = lower value 0.989 | locus YGL227W, strain vid30, stronger effect = lower value 0.992 | locus YGL240W, strain doc1, stronger effect = lower value 0.979 | locus YGL253W, strain hxk2, stronger effect = lower value 0.983 | locus YHR013C, strain ard1, stronger effect = lower value 0.954 | locus YHR027C, strain rpn1, stronger effect = lower value 1 | [1] 0.932 | [2] 0.929 | locus YHR142W, strain chs7, stronger effect = lower value 0.942 | locus YJL092W, strain hpr5, stronger effect = lower value 0.99 | locus YJL095W, strain BCK1 (second series), stronger effect = lower value 0.983 | [3] 0.94 | locus YJL115W, strain asf1, stronger effect = lower value 0.971 | locus YJL129C, strain trk1, stronger effect = lower value 0.887 | locus YJL154C, strain vps35, stronger effect = lower value 0.97 | locus YJL164C, strain tpk1, stronger effect = lower value 0.974 | locus YJL166W, strain qcr8, stronger effect = lower value 0.979 | locus YJL187C, strain SWE1, stronger effect = lower value 0.991 | [4] 0.865 | locus YKL160W, strain elf1, stronger effect = lower value 0.992 | locus YKR026C, strain gcn3, stronger effect = lower value 0.957 | locus YKR091W, strain srl3, stronger effect = lower value 0.992 | locus YLL001W, strain dnm1, stronger effect = lower value 0.991 | locus YLL026W, stronger effect = lower value 0.989 | locus YLL041C, strain sdh2, stronger effect = lower value 1.01 | locus YLR027C, strain aat2, stronger effect = lower value 0.996 | [5] 0.996 | locus YLR221C, strain rsa3, stronger effect = lower value 0.991 | locus YLR258W, strain gsy2, stronger effect = lower value 0.965 | locus YLR262C, strain YPT6 (second series), stronger effect = lower value 0.877 | locus YLR320W, strain mms22, stronger effect = lower value 0.962 | locus YLR342W, strain FKS1, stronger effect = lower value 0.98 | locus YLR357W, strain rsc2, stronger effect = lower value 0.967 | locus YLR370C, strain arc18, stronger effect = lower value 0.995 | locus YLR384C, strain iki3, stronger effect = lower value 0.976 | locus YML120C, strain ndi1, stronger effect = lower value 1.01 | locus YMR058W, strain fet3, stronger effect = lower value 0.993 | locus YMR125W, strain sto1, stronger effect = lower value 0.988 | locus YMR129W, stronger effect = lower value 0.982 | locus YMR205C, strain PFK2, stronger effect = lower value 0.961 | locus YMR231W, strain pep5, stronger effect = lower value 0.963 | locus YNL071W, strain lat1, stronger effect = lower value 0.975 | [6] 0.922 | locus YNL209W, strain ssb2, stronger effect = lower value 1 | locus YNL248C, strain rpa49, stronger effect = lower value 0.971 | locus YNL322C, strain KRE1 (second series), stronger effect = lower value 1.02 | locus YNR049C, strain mso1, stronger effect = lower value 0.99 | locus YOR001W, strain rrp6, stronger effect = lower value 0.973 | locus YOR070C, strain gyp1, stronger effect = lower value 0.992 | locus YOR080W, strain dia2, stronger effect = lower value 0.994 | locus YOR083W, strain WHI5, stronger effect = lower value 0.978 | locus YOR106W, strain vam3, stronger effect = lower value 0.962 | [7] 0.94 | locus YOR265W, strain rbl2, stronger effect = lower value 0.98 | locus YOR290C, strain snf2, stronger effect = lower value 0.955 | locus YPL051W, strain arl3, stronger effect = lower value 0.972 | locus YPL078C, strain atp4, stronger effect = lower value 0.972 | locus YPL106C, strain sse1, stronger effect = lower value 1.01 | locus YPL240C, strain hsp82, stronger effect = lower value 0.982 | [8] 0.922
